Tau fibril ThT = tau fibrillization inhibition (ThT binding) | P10636 | recombinant tau K18 P301L, heparin-induced fibrillization, ThT fluorescence | Potency, µM (titrated, usually from 57.4 µM), for inactives: top-dose activity, negative = inhibition, hits mostly inhibitors | 270,000 tested, 2.1% active; also: potency is read from the fitted curve at half-maximal effect; % is scaled to controls: 0 for no effect and ±100 for the full control effect; nearly all actives have a fitted effect of over 55% in size
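Aggregation was driven by heparin (20 uM final) acting on recombinant tau […] bearing P301L in 100 mM sodium acetate pH 7; fibrils were detected with Thioflavin T.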
KDM4E inh = inhibitors of human JMJD2E histone demethylase. B2RXH2. 230,000 tested, 1.6% active. JMJD2E catalytic domain, FDH-coupled NADH fluorescence (FDH is formaldehyde dehydrogenase). Potency, µM (highest dose often 57.1 µM), for inactives: top-dose activity change, negative = inhibition, actives largely listed as inhibitors; active = well fitted inhibition curve with a large enough effect, not every such curve was filed as active; inconclusive = small, poorly fitted or top-dose-only effect, or another doubt; inactive = no such curve, though single readings can be large or run the other way;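 also: potency is read from the fitted curve at half-maximal effect; 0% = wells with enzyme and -100% = buffer wells without enzyme; nearly all actives have a fitted effect of over 50% in size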
CBFb-RUNX1 inh = CBF-beta/RUNX1 interaction disruption | Potency, µM (series often up to 59.8 µM), for inactives: top-dose activity, negative = inhibition, most hits filed as inhibitors | 230,000 tested, under 10 active | Q01196+Q13951 | AlphaScreen CBFb-His/RUNX1-biotin binding, biochemical; also: % of control where 0% means no effect
Target sequence (Q01196 whole entry, looked up): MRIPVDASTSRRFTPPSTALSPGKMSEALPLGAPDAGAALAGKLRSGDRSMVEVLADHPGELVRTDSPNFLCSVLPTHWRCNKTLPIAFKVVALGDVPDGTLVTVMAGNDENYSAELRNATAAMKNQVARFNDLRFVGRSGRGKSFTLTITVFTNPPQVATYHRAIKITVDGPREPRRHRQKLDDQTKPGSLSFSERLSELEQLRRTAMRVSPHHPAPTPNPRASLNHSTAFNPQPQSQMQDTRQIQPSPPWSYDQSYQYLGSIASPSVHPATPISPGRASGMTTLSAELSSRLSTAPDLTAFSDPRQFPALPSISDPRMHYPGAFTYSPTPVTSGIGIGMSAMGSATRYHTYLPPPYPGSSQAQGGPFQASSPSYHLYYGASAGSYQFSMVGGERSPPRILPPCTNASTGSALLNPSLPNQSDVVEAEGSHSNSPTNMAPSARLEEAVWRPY
Target sequence (Q13951 whole entry, looked up): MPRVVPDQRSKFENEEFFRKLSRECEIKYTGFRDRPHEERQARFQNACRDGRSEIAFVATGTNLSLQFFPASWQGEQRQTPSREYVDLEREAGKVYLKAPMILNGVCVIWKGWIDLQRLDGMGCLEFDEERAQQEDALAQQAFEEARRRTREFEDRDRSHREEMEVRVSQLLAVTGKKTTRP
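Read-out: AlphaScreen. Format: His-CBF-beta with biotinylated RUNX1 (30 nM each) preincubated 20 min, compound 15 min, Ni-chelate plus streptavidin beads 90 min; room temperature throughout.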
Tau FP inhib = blocks human tau fibril formation measured by polarization; P10636; K18 P301L tau heparin fibrillization, Alexa594 FP, 6 h; Potency, µM (top dose mostly 57.7 µM), without a hit: at the top dose activity, negative = inhibition, actives largely listed as inhibitors; 280,000 tested, 0.39% active; also: potency is read from the fitted curve at half-maximal effect; % is scaled to controls: 0 for no effect and ±100 for the full control effect; nearly all actives have a fitted effect of over 55% in size
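Human tau K18 […] P301L fragment, 15 uM unlabeled plus 0.24 uM Alexa 594-labeled tau (final), with compound and 20 uM heparin in 100 mM sodium acetate pH 7; 6 hr at 37 C, then Alexa 594 FP read.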
LMNA splice mod = LMNA splicing modulation; HeLa LMNA splicing GFP/RFP minigene ratio, 48 h; Potency, µM (top dose mostly 46.1 µM), for the others: at the top dose ratio change, negative = inhibition, actives largely listed as inhibitors; 200,000 tested, 0.01% active; active = well fitted inhibition curve with a large enough effect in the signal ratio, with a control signal flat, not every such curve was filed as active; inconclusive = small, poorly fitted or top-dose-only effect, or effect the other way, or a change in a side signal; the % refers to the signal ratio; also: potency is read from the fitted curve at half-maximal effect; % is scaled to controls: 0 for no effect and ±100 for the full control effect
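Read-out is the ratio of GFP to DsRed2 object intensity, acquired by 488 nm laser-scanning cytometry on HeLa lamin A-EGFP minigene reporter cells. Compound incubation 48 hrs at 37 °C in Opti-MEM with 2% FBS; DMSO 0.5% final.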
Tau fluor cs = counter-screen for tau fibril formation inhibitors. AID 1463. tau K18 P301L Alexa594 fluorescence, heparin fibrillization. Potency, µM (series often up to 57.7 µM), for inactives: at the highest dose activity change, negative = decrease. 280,000 tested, 0.93% active; also: potency is read from the fitted curve at half-maximal effect; % is scaled to controls: 0 for no effect and ±100 for the full control effect; nearly all actives have a fitted effect of over 55% in size
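Human tau K18 P301L (15 uM unlabeled, 0.24 uM Alexa 594-labeled) in 100 mM sodium acetate pH 7 with 20 uM heparin, 6 hr at 37 C. ThT 30 uM added, 1 hr ambient; Alexa 594 FP and total fluorescence read at 555/632 nm.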
Starred values were filed as active, the others as inactive; [ ] = remark or other dose. An excerpt weighted towards active compounds, which were near 3.2% of everything screened. Unless noted, calls follow the shape of the dose curve; as a rule, active = well fitted curve in the direction sought with a large enough effect; inconclusive = small, poorly fitted or top-dose-only effect, or another doubt; inactive = no such curve, though single readings can be large; an effect the other way counts as inactive or inconclusive.

CC1=C(C(=O)N2CCOCC2)C(c2ccc(O)cc2)NC(=S)N1 (centres undefined) was read as Tau fibril ThT -7%, KDM4E inh -24%, CBFb-RUNX1 inh 0%, Tau FP inhib 0%, LMNA splice mod 10% and Tau fluor cs -4%.
COc1ccccc1NC(=O)Cn1c(=O)n(Cc2ccc3c(c2)OCO3)c(=O)c2oc3ccccc3c21 was read as Tau fibril ThT 16%, Tau FP inhib -10% and Tau fluor cs -30%.
For CCOc1ccc(-c2nc(SCC(=O)NCCOC)c(-c3ccc(OC)c(OC)c3)[nH]2)cc1 the results were Tau fibril ThT inconclusive, Tau FP inhib 11% and Tau fluor cs inconclusive.
For COc1cc(SC#N)ccc1N=Cc1c(C)[nH]n(-c2ccc(C)cc2C)c1=O the results were Tau fibril ThT 14µM*, KDM4E inh -2%, CBFb-RUNX1 inh 1%, Tau FP inhib inconclusive, LMNA splice mod 19% and Tau fluor cs -21%.
Cc1ccc2c(CC(=O)Nc3ccc(S(=O)(=O)N4CCC(C)CC4)cc3)coc2c1 was read as Tau fibril ThT 8%, Tau FP inhib 10µM* and Tau fluor cs inconclusive.
Cc1cc(C)c(S(=O)(=O)NCCc2cc3cc(C)c(C)cc3[nH]c2=O)c(C)c1 was read as Tau fibril ThT -16%, Tau FP inhib 3% and Tau fluor cs -12%.
Screening CC1CCC2CC1C2(C)C (centres undefined) returned CBFb-RUNX1 inh 17%[21.7 µM].
`CN(CCC#N)C(=O)COC(=O)c1c2c(nc3ccccc13)/C(=C/c1ccco1)CC2` gave Tau fibril ThT inconclusive, KDM4E inh 25µM*, Tau FP inhib inconclusive, LMNA splice mod inconclusive and Tau fluor cs inconclusive.
For COc1cc(/C=C2\C(=O)NN(c3ccc(C)cc3)C2=O)cc([N+](=O)[O-])c1O the results were Tau fibril ThT 13µM*, KDM4E inh -13%, CBFb-RUNX1 inh -16%, Tau FP inhib -4%, LMNA splice mod inconclusive and Tau fluor cs inconclusive.
CC1(C)CC(=O)C(C=Nc2ccc(O)c(N=CC3=C(O)CC(C)(C)CC3=O)c2)=C(O)C1 was read as Tau fibril ThT 4µM*, KDM4E inh 3.2µM*, CBFb-RUNX1 inh -9%, Tau FP inhib inconclusive and Tau fluor cs inconclusive.
For CC1CCC/C(=C\Nc2ccc(O)cc2)C1=O (centres undefined) the results were Tau fibril ThT 18µM*, KDM4E inh inconclusive, CBFb-RUNX1 inh -18%, Tau FP inhib inconclusive, LMNA splice mod 0% and Tau fluor cs inconclusive.
Screening COc1ccc(NS(=O)(=O)c2ccc3nc(COc4cccc5ccccc45)[nH]c3c2)cc1 returned Tau fibril ThT -11%, KDM4E inh 4%, CBFb-RUNX1 inh 3%, Tau FP inhib 22µM*, LMNA splice mod inconclusive and Tau fluor cs 10µM*[quencher].
`CCOc1ccc(C(=O)N/N=C/c2ccc(-c3ccc(S(=O)(=O)Nc4ncccn4)cc3)o2)cc1` gave Tau fibril ThT inconclusive, KDM4E inh inconclusive, CBFb-RUNX1 inh -22%, Tau FP inhib -1%, LMNA splice mod -16% and Tau fluor cs -19%.
O=C(/C(=C/c1ccc(Cl)cc1)c1nc2ccccc2[nH]1)c1cccs1 was read as Tau fibril ThT 16µM*, KDM4E inh -1%, CBFb-RUNX1 inh -19%, Tau FP inhib inconclusive, LMNA splice mod inconclusive and Tau fluor cs -29%.
Screening Cc1cc(C)c(S(=O)(=O)Nc2ccc(O)cc2)cc1C returned Tau fibril ThT -9%, KDM4E inh 2%, CBFb-RUNX1 inh -2%, Tau FP inhib 4%, LMNA splice mod 12% and Tau fluor cs -16%.
Screening CCOC(=O)C1=C(C)N=C2c3ccccc3C(=O)C2C1c1ccccc1 (centres undefined) returned Tau fibril ThT inconclusive, KDM4E inh -2%, CBFb-RUNX1 inh -8%, Tau FP inhib -1%, LMNA splice mod 3% and Tau fluor cs inconclusive.
CCCCn1cnc2cc(NCc3ccncc3)ccc21 was read as Tau fibril ThT -19%, KDM4E inh inconclusive, CBFb-RUNX1 inh 0%, Tau FP inhib 0%, LMNA splice mod inconclusive and Tau fluor cs -10%.
O=C(O)c1ccc(S(=O)(=O)N[C@H](Cc2ccc([N+](=O)[O-])cc2)C(=O)O)cc1 was read as CBFb-RUNX1 inh 0%.
Screening CCSc1ncc(/C=N/Nc2ccc(F)cc2)n1C returned Tau fibril ThT 8.9µM*, KDM4E inh 3%, CBFb-RUNX1 inh -14%, Tau FP inhib 5%, LMNA splice mod 19% and Tau fluor cs inconclusive.
For N#CC1=C(N)NC(SCC(=O)c2ccc(Br)cc2)=C(C#N)C12CCCCC2 the results were Tau fibril ThT inconclusive, KDM4E inh -7%, Tau FP inhib inconclusive, LMNA splice mod inconclusive and Tau fluor cs 13µM*[quencher].
Screening COc1cccc(NC(=O)CSc2nc(=O)[nH]c3c2CCCC3)c1 returned Tau fibril ThT -7%, Tau FP inhib -13%, LMNA splice mod inconclusive and Tau fluor cs -8%.
Cc1cc(C)n(CCc2nc3c4ccccc4nc(SCc4ccc(Cl)cc4)n3n2)n1 was read as Tau fibril ThT 11%, Tau FP inhib 9%, LMNA splice mod 21%[46 µM] and Tau fluor cs 6%.
`Cc1ccc(NS(=O)(=O)c2cc(NC(=O)c3ccc4c(c3)NC(=O)CS4)ccc2Cl)c(C)c1` gave Tau fibril ThT -13%, KDM4E inh inconclusive, CBFb-RUNX1 inh -21%, Tau FP inhib 25µM*, LMNA splice mod inconclusive and Tau fluor cs inconclusive.
Screening CC(=O)OCC(NC(=O)C1CCCN1C(=O)OC(C)(C)C)C1OC(n2ccc(=O)[nH]c2=O)C(OC(C)=O)C1OC(C)=O (centres undefined) returned CBFb-RUNX1 inh 4%.
CCc1ccc(C2CC(=O)Nc3cc4c(cc32)OCO4)cc1 (centres undefined) was read as Tau fibril ThT -8%, Tau FP inhib 1% and Tau fluor cs -17%.
`COC(=O)CCC(=O)OC1(C)C(=O)C2=CN(C(CO)CO)C(c3ccc(OC)cc3)=CC2=C(Br)C1=O` (centres undefined) gave Tau fibril ThT 4µM*, KDM4E inh 5µM*, CBFb-RUNX1 inh 3%[13.1 µM], Tau FP inhib inconclusive, LMNA splice mod 9%[9.22 µM] and Tau fluor cs -21%[11.6 µM].
`COc1ccc(C2=Nn3c(nnc3-c3cc(OC)cc(OC)c3)SC2)cc1` gave CBFb-RUNX1 inh 6%.
